Compounds without any hit were thinned out: in the full panel of roughly 83,000, 20% have a hit.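 Note: values are percent growth. 100 is the growth of untreated cells, values between 100 and 0 indicate rising inhibition; between -100 and 0 indicates cell death.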 A number with no mark means an inactive call. Active and inactive are the calls of the source. The calls were made as follows: active = growth percent below 10; inactive = the rest.

Consider 28 compounds from PubChem BioAssay (NCI).

Common to all, as to assay: NCI-60 one-dose screen, 48 h (100 = growth as untreated, 0 = no growth, -100 = all killed)
What all share (details): 10 µM unless noted

For assay [1], the system named is SN12C renal.
For assay [2], the system named is UO-31 renal.
Assay [3] relates to TK-10 renal.
Assay [4] concerns ACHN renal.
Assay [5] has as its system CAKI-1 renal.
Assay [6] relates to A498 renal.
Assay [7] relates to CCRF-CEM leukemia.
In assay [8] the test system is MOLT-4 leukemia.
Assay [9] deals with SR leukemia.

As to `COC(=O)c1cc2c(n1Cc1ccccc1)-c1oncc1CCC2`, the growth is 73.2% in assay [1]; 79.9% in [2]; 102% in [3]; 79.8% in assay [4]; 78.7% in [5]; 53.8% in assay [6]. Besides, the growth is 61.7% in assay [7], 61.7% in [8] and 12.2% in assay [9].
As to `COc1ccc(Nc2nc(N/N=C/c3ccc(O)cc3)nc(Nc3ccc([N+](=O)[O-])cc3)n2)cc1`, the growth in [1] was 103%; in assay [2], 103%; in [3] it was 115%; in assay [4], 103%; in assay [5], 123%; in assay [6], 105%. Moreover, the results for the growth in assay [7], in [8] and in assay [9] were 99.9%, 108% and 105%, respectively.
Regarding `COc1ccc(-c2nnc(COc3ccc(C(=O)/C=C/c4ccco4)cc3)o2)cc1`, the growth is 68.1% in [1]; 53.5% in assay [2]; 95.3% in [3]; 85.9% in assay [4]; 67.2% in assay [5]; 115% in [6]. In addition, the growth in assay [7] is 10.7%; in [8] it was 41.9%; in [9] it was 0.0515% (active).
Turning to `O=NN(C(=O)NC1CCC(C(=O)O)CC1)C1CCC(C(=O)O)CC1` (configuration not stated), the growth in assay [1] was 103%; in assay [2], 92.8%; in assay [3] it was 110%; in assay [4], 100%; in [5], 90.2%; in assay [6], 103%. Also, the growth in [7] was 91.9%; in assay [8] it was 102%; in [9] it was 95%.
Consider `O=C(Nc1ccsc1C(=O)NC1CCCCC1)c1ccc(F)cc1`, for which the growth in assay [1] is 98.3%; in assay [2], 94.4%; in [3], 114%; in assay [4] it was 101%; in assay [5] it was 95.6%; in assay [6], 95.5%. For the same compound, the figures for the growth in [7], in [8] and in [9] were 66.6%, 95.6% and 79.4%, respectively.
In the case of `NNC(=O)CNC(=O)Nc1n[nH]c(=S)s1`, the growth in assay [1] is 98.1%; in assay [2], 73.6%; in assay [3] it was 107%; in assay [4], 94.4%; in [5], 98.3%; in assay [6], 98.3%. Moreover, the values for the growth in assay [7], in assay [8] and in assay [9] were 93%, 89.5% and 83.3%, respectively.
`COc1cc(C(=O)NN=C2c3ccccc3-c3ccccc32)cc(OC)c1OC`: the growth in [1] is 41.6%; in assay [2], 46.5%; in assay [3], 55.5%; in assay [4] it was 46.4%; in assay [5], 24.6%; in assay [6], 6.68% (active). Besides, the growth in assay [7] is 25.5%; in assay [8], 39.3%; in [9], 13.9%.
As to `COc1ccc(-c2nsc3c2NC(=O)CC3c2ccsc2)cc1` (configuration not stated), the growth in assay [1] is 41.9%; in [2] it was 45%; in [3], 53.2%; in [4], 41.9%; in assay [5], 27.6%; in assay [6], 0.156% (active). Further, the results for the growth in assay [7], in assay [8] and in assay [9] were -7.06% (active), 17.5% and 19.2%, respectively.
With `CCN(CC)c1cc(C)c2cc(NC(=O)c3cccc(OC)c3)ccc2n1`, the growth in assay [1] is 79.1%; in assay [2], 81.6%; in assay [3] it was 114%; in assay [4], 91.2%; in assay [5], 73.2%; in assay [6] it was 29.2%. Moreover, the growth in assay [7] is 24.8%; in [8] it was 32.7%; in [9], 43.5%.
`O=C(Nc1ccccc1O)c1ccc(Oc2cccc(C(=O)Nc3ccccc3O)c2)cc1`: the growth in [1] was 15.4%; in assay [2], 5.32% (active); in assay [3], 28.3%; in [4], 15.8%; in assay [5], -0.0411% (active); in assay [6], 20.5%. For the same compound, the growth in [7] was -6.44% (active); in assay [8] it was -28.5% (active); in assay [9] it was -28.6% (active).
For `COc1ccc(-c2nsc3c2NC(=O)CC3c2cccc(OC)c2)cc1` (configuration not stated), the growth in assay [1] is 66.9%; in [2] it was 46.3%; in assay [3], 61.9%; in assay [4], 55.1%; in [5], 32.9%; in assay [6], 27.4%. Moreover, the results for the growth in assay [7], in assay [8] and in [9] were 14.2%, 32.2% and 24.3%, respectively.
Regarding `Clc1ccc(-c2nnc(COc3ccc(C4=NNC(c5ccco5)C4)cc3)o2)cc1` (configuration not stated), the growth in assay [1] was 86.5%; in assay [2], 67.3%; in [3], 83.4%; in assay [4], 94.9%; in assay [5], 86.4%; in [6], 83.8%. Besides, the growth was 84.7% in assay [7], 85.5% in assay [8] and 80.7% in assay [9].
`O=NN(Cc1cccnc1)C(=O)NC1CCCCC1`: the growth in [1] was 98.9%; in assay [2] it was 90%; in assay [3] it was 114%; in assay [4] it was 96.5%; in assay [5] it was 93.9%; in assay [6] it was 103%. The growth in [7] was 102%; in assay [8] it was 111%; in assay [9], 99.7%.
As to `COc1cc(-c2c3c(c(Br)n2Cc2ccccc2)-c2nc(N)sc2CC3)cc(OC)c1OC`, the growth in assay [1] is 85.7%; in assay [2], 70.6%; in [3], 119%; in [4], 88.3%; in assay [5] it was 97.4%; in [6], 80.5%. Also, the values for the growth in assay [7], in assay [8] and in [9] were 44.4%, 50.6% and 40.2%, respectively.
As to `COc1c2ccoc2c(/C=C/C=O)c2oc(-c3ccccc3)cc(=O)c12`, the growth in assay [1] was 38.7%; in [2], 60.1%; in [3], 93.8%; in [4], 91.5%; in assay [5] it was 93.1%; in [6] it was 72.4%. Further, the growth is 0.373% (active) in assay [7], 10.4% in assay [8] and 5.33% (active) in assay [9].
Take `c1ccc2cc3c(Nc4ccc(N5CCOCC5)cc4)ccnc3cc2c1`: the growth was 94.5% in [1]; 81.2% in assay [2]; 107% in assay [3]; 94.8% in assay [4]; 92.8% in assay [5]; 77.6% in assay [6]. Besides, the growth in assay [7] was 77.4%; in [8] it was 78.1%; in [9], 81.3%.
For the compound `CC(=O)Nc1nc2c(s1)CCc1c-2cn(S(=O)(=O)c2ccccc2)c1-c1ccccc1`, the growth is 76.8% in assay [1]; 41.2% in assay [2]; 85.9% in assay [3]; 69.1% in assay [4]; 56.9% in assay [5]; 88.1% in assay [6]. Further, the growth in [7] was 43.1%; in [8] it was 48.2%; in assay [9], 28.1%.
Regarding `COc1ccccc1C(=O)O/N=C(\N)Cc1cccc2ccccc12`, the growth in [1] was 67.3%; in [2] it was 70.8%; in assay [3], 120%; in assay [4], 86.5%; in assay [5] it was 77%; in assay [6], 95.1%. The values for the growth in assay [7], in assay [8] and in assay [9] were 80.1%, 79% and 82.1%, respectively.
Take `O=S(=O)(c1ccccc1)n1cc2c(c1-c1ccccc1)CCc1sc(Nc3ccccc3)nc1-2`: the growth is 77.1% in assay [1]; 70.4% in assay [2]; 100% in assay [3]; 77.9% in assay [4]; 75.8% in assay [5]; 89.4% in assay [6]. For the same compound, the growth in [7] was 72.6%; in [8], 76%; in assay [9], 79.3%.
As to `Cn1c(C(=O)c2cccc3ccccc23)nc2ccccc21`, the growth in [1] is 11.8%; in [2], -21.3% (active); in assay [3] it was 21.3%; in [4], 11%; in [5], -11.9% (active); in assay [6], 36.3%. The growth was 8.07% (active) in [7], 9.16% (active) in assay [8] and 4.54% (active) in assay [9].
For `Oc1c(C(Nc2ccccn2)c2cccc(Oc3ccccc3)c2)ccc2cccnc12` (configuration not stated), the growth in assay [1] is -89.4% (active); in assay [2], -90.4% (active); in assay [3] it was -90.9% (active); in assay [4], -88.8% (active); in assay [5], -90.3% (active); in assay [6], -61% (active). The growth in assay [7] was -59% (active); in assay [8], -70.1% (active); in assay [9], -49.7% (active).
As for `NC1(N2SC(S)=C3CCCC=C32)CCCCC1`, the growth is 104% in [1]; 78.6% in assay [2]; 99.5% in assay [3]; 102% in assay [4]; 97% in [5]; 101% in assay [6]. The values for the growth in [7], in [8] and in assay [9] were 105%, 87% and 86.9%, respectively.
Turning to `COC(=O)C1=C(C)NC(C)=C(C(=O)OC)C(N2C(=O)CCC2=O)C1` (configuration not stated), the growth was 88.7% in assay [1]; 81.9% in [2]; 123% in assay [3]; 99% in [4]; 92.6% in assay [5]; 109% in assay [6]. Also, the growth in [7] was 35.3%; in assay [8], 78.1%; in assay [9], 37.3%.
On to `CC1=C(CC(=O)c2cccc([N+](=O)[O-])c2)C(=O)c2ccccc2C1=O`, for which the growth in [1] is -36% (active); in assay [2], -64.3% (active); in assay [3] it was -43.1% (active); in assay [4], 13.8%; in [5], -28.1% (active); in [6], 68%. The growth in assay [7] is 4.59% (active); in [8], 36.5%; in assay [9], -46.1% (active).
Consider `CCOC(=O)C1(Cc2ccccc2)CCN(Cc2cccc(OC)c2O)CC1`, for which the growth was 10.7% in assay [1]; -11.8% (active) in [2]; 36.7% in assay [3]; 10.8% in assay [4]; -11.3% (active) in assay [5]; 21.2% in assay [6]. In addition, the growth in assay [7] was 9.78% (active); in assay [8] it was 9.72% (active); in [9], 7.58% (active).
Turning to `O=C(NC1CCCCC1)C(c1cccs1)N(CCc1ccccc1)C(=O)c1ccco1` (configuration not stated), the growth was 92.2% in assay [1]; 100% in assay [2]; 94.5% in assay [3]; 94.6% in assay [4]; 83% in [5]; 93% in assay [6]. Moreover, the growth is 93.8% in [7], 84.9% in assay [8] and 85.8% in [9].
Take `COc1ccc(C(=O)Nc2ccc3nc(N4CCCCC4)cc(C)c3c2)cc1OC`: the growth in assay [1] was 88.8%; in assay [2], 98.7%; in assay [3], 104%; in [4], 94.9%; in assay [5], 88.4%; in [6] it was 35.5%. In addition, the growth in assay [7] was 54.8%; in [8], 49%; in assay [9], 33.1%.
Regarding `Cc1ccc(S(=O)c2ccc([N+](=O)[O-])c3nonc23)cc1` (configuration not stated), the growth in [1] is 126%; in assay [2], 97.9%; in [3] it was 72.3%; in [4], 72.4%; in [5] it was 90.5%; in [6], 84.3%. Besides, the growth in [7] is 1.61% (active); in [8] it was -3.44% (active); in assay [9], -8.16% (active).
